For part of these data: Measured potencies and affinities stand elsewhere. The source made the active and inactive calls.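 How the source made its calls, unless noted: active means primary screen hit whose calcium fluorescence ratio, in both repeats, exceeds the weak agonist control mean by 3 SD; inactive means the rest.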

For experiment [1], the system named is TRPC4 beta (transient receptor potential cation channel C4), mouse. Kind of experiment: TRPC4 cation channel opening, retest – cell-based, Fluo4 calcium, HEK293 TRPC4beta/mu-opioid, duplicates, 10 µM, confirmation (AID 2426;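 active means fluorescence ratio normalized to control raised more than 50% in primary screen plus both repeat runs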;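 on activation: percent rise of integrated ratio over buffer wells lacking compound which define 0%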). As to conditions: Fluo4 calcium fluorescence, at 10 µM; active compounds read high.
For experiment [2], the system named is transient receptor potential cation channel C4 beta (TRPC4), mouse. Kind of experiment: TRPC4 cation channel opening, second retest – cell-based, second round, Fluo4, HEK293 TRPC4beta/mu-opioid, 1 µM, confirmation (AID 2461;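 active means primary screen active and over 50% activation in each of two duplicate runs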;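 on activation: 0% = wells without test compound as baseline of integrated fluorescence ratio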). As to conditions: Fluo4 calcium fluorescence, at 1 µM; active compounds read high.
In experiment [3] the test system is TRPC4 (transient receptor potential cation channel C4 beta), mouse. The experiment is described as follows: potentiation of DAMGO EC20 TRPC4 response – cell-based, second round, Fluo-4, HEK293 TRPC4beta/mu-opioid, 1 µM, confirmation (AID 2554;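 active means primary screen hit whose fluorescence ratio, in both repeats, exceeds the weak agonist control mean by 3 SD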). Conditions: DAMGO EC20, Fluo-4 calcium flux, at 1 µM; active compounds read high. A general note: Calcium assays in cells follow changes in intracellular calcium, usually with a dye or a luminescent sensor.

The test system of experiment [4] is TRPC4 beta (transient receptor potential cation channel C4), mouse. The experiment is described as follows: potentiation of DAMGO EC20 TRPC4 response – cell-based, Fluo-4, HEK293 TRPC4beta/mu-opioid, confirmation (AID 2555). Conditions: DAMGO EC20, Fluo-4 calcium flux, at 10 µM; active compounds read high.
Experiment [5] deals with Short transient receptor potential channel 4 (Mus musculus) (UniProt Q9QUQ5). Kind of experiment: blockers of DAMGO-evoked TRPC4 calcium flux – cell-based, Fluo4, HEK293 TRPC4beta/mu-opioid, confirmation (AID 2636;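 active means calcium signal cut by more than 3 SD below the full-agonist control yet still positive, in both repeats and the earlier primary screen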). As to conditions: at 10 µM; active compounds read high.
Experiment [6] has the same target. The experiment is described as follows: blockers of DAMGO-evoked TRPC4 calcium flux – cell-based, second round, Fluo4, HEK293 TRPC4beta/mu-opioid, 1 µM, confirmation (AID 2637;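 active means calcium signal ratio cut to more than 3 SD under the fully stimulated control mean yet still positive, in both repeats and the primary screen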). Conditions: at 1 µM; active compounds read high.
Experiment [7] shares this target. The experiment is described as follows: potentiation of DAMGO-evoked TRPC4 calcium signal – cell-based, HEK293 TRPC4/mu-opioid, Fluo-4 calcium, EC20 DAMGO, dose response (AID 434941;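 active means earlier screen potentiator hit that boosts the TRPC4 ion channel at some dose, with a dose response; inactive means no potentiation, no dose response, or not a prior hit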;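 further: calcium entry triggered by an EC20 dose of DAMGO at the co-expressed mu-opioid receptor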).
The target is the same in experiment [8]. The experiment is described as follows: block of DAMGO-driven TRPC4 calcium entry – cell-based, HEK293 TRPC4/mu-opioid, Fluo-4 calcium, dose response (AID 434942;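 active means primary screen inhibitor hit that blocks the TRPC4 channel at some tested dose, yielding a dose curve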).
For experiment [9], the target named is Short transient receptor potential channel 6 (Mus musculus) (UniProt Q61143). Kind of experiment: TRPC6 blockade by TRPC4 inhibitor hits – cell-based, HEK293, membrane potential dye, duplicate, selectivity assay for TRPC4 inhibitor project, confirmation (AID 434948;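 active means active in primary screen and both duplicates, each dropping signal beyond three positive-control SD with fluorescence still positive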). As to conditions: HEK293 TRPC6, membrane potential dye fluorescence, at 10 µM, stimulated with maximal-effect acetylcholine; active compounds read high.

For experiment [10] the target is unchanged. Kind of experiment: TRPC6 opening by TRPC4 activator hits – cell-based, HEK293, membrane potential dye, duplicate, selectivity assay for TRPC4 activator project, confirmation (AID 434950;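 active means membrane potential signal rise above negative control mean plus 3 SD in both duplicates, also active in the earlier TRPC4 screen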;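 on activation: 0% = buffer only wells and 100% = acetylcholine maximal-effect wells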). Conditions: HEK293 TRPC6, membrane potential fluorescence, at 10 µM; activation: active compounds read high; outcome: activation.
Experiment [11] shares this target. Kind of experiment: positive modulators of mouse TRPC6 channel – HEK293 cells, membrane potential dye, duplicate, selectivity assay for TRPC4 potentiator project, confirmation (AID 434952;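 active means compound raising the membrane signal above positive-control mean plus 3 SD in both repeats, and a primary screen hit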). Conditions: HEK293 TRPC6, membrane potential dye fluorescence, at 10 µM, maximal acetylcholine added after compound; active compounds read high.
For experiment [12], the target named is Short transient receptor potential channel 4 (Mus musculus) (UniProt Q9QUQ5). Kind of experiment: calcium flux activators in TRPC4/5HT1a cells, counter-screen for TRPC4 activator project, cell-based, second counter screen, HEK293 TRPC4/5HT1a, Fluo-4 (AID 434977;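 active means calcium signal rise above buffer-control mean plus 5 SD in both duplicates, and also a hit in the primary screen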;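 on activation: plate controls were assay buffer for no effect and maximal serotonin response for full effect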). As to conditions: Fluo-4 calcium flux, at 10 µM; active compounds read high.
A short description of experiment [13]: serotonin-gated TRPC4 signal block – cell-based, second counter screen, HEK293 TRPC4/5HT1a, Fluo-4, counter-screen for TRPC4 inhibitor project, confirmation (AID 434978;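 active means primary screen active whose calcium signal fell more than 3 SD beyond the full-serotonin control mean in both duplicate plates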;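 further: serotonin given first at submaximal then at maximal dose after compound preincubation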). As to conditions: Fluo-4 calcium flux, at 10 µM, serotonin added to trigger calcium flux; active compounds read high.
For experiment [14], the system named is TRPC4 (mouse), co-expressed with 5HT1a in HEK293. The experiment is described as follows: enhancement of serotonin-evoked TRPC4 response – cell-based, second counter screen, HEK293 TRPC4/5HT1a, Fluo-4, counter-screen for TRPC4 potentiator project, confirmation (AID 434979;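 active means signal rise over 3 SD above mean of control wells given weak agonist, in both repeats and first screen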). Conditions: Fluo-4 calcium flux, at 10 µM, serotonin added at its EC20 dose; active compounds read high.

The nature of experiment [15]: nonspecific calcium rise without TRPC4 – cell-based, HEK293 mu-opioid receptor line, counter-screen for TRPC4 activator project, confirmation (AID 449723;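 active means hit in primary screen, with calcium signal over 5 SD above buffer well mean in both duplicates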;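 further: counter screen cells carry the mu-opioid receptor alone and lack TRPC4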). As to conditions: HEK293 mu-opioid cells, Fluo-4 calcium fluorescence, at 10 µM; active compounds read high. In general terms: Counterscreens check selectivity or assay interference.
Experiment [16] in a line: nonspecific potentiation of DAMGO calcium response – cell-based, HEK293 mu-opioid receptor line, counter-screen for TRPC4 allosteric potentiator project, confirmation (AID 449724;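 active means calcium signal rise more than 3 SD above the low-dose agonist control mean, in both duplicate plates and the primary screen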;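 further: HEK293 cells carrying mu-opioid receptor only with no TRPC4 channel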). As to conditions: HEK293 mu-opioid receptor cells, Fluo-4 calcium flux, at 10 µM, compound added before EC20 DAMGO stimulus; active compounds read high.

Chain of Short transient receptor potential channel 4 (Mus musculus) (Q9QUQ5 whole entry, looked up): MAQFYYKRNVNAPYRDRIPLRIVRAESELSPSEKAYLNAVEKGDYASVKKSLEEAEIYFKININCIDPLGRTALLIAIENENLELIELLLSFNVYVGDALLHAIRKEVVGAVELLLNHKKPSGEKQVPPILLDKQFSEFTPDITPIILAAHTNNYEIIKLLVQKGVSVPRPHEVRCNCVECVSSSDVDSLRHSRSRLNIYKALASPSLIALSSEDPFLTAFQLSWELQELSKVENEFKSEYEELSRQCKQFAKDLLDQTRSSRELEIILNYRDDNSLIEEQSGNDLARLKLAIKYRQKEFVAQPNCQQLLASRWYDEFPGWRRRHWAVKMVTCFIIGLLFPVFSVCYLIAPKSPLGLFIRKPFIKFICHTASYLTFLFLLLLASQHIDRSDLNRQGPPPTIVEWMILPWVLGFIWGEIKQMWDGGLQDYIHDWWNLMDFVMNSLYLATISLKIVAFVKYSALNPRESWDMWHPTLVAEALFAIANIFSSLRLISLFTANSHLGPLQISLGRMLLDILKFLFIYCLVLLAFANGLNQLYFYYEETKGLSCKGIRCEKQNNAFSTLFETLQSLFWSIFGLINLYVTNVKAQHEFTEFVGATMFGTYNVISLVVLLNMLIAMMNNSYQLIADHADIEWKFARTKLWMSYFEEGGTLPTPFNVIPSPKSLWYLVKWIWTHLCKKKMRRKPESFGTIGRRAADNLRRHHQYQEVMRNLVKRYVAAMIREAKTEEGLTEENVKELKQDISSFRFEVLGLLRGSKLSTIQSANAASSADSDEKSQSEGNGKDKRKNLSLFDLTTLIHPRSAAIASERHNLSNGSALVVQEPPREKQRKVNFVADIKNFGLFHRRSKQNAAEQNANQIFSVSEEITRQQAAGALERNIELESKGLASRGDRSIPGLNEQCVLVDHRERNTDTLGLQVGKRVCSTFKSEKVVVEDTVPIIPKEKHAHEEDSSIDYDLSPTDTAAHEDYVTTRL
Chain of Short transient receptor potential channel 6 (Mus musculus) (Q61143 whole entry, looked up): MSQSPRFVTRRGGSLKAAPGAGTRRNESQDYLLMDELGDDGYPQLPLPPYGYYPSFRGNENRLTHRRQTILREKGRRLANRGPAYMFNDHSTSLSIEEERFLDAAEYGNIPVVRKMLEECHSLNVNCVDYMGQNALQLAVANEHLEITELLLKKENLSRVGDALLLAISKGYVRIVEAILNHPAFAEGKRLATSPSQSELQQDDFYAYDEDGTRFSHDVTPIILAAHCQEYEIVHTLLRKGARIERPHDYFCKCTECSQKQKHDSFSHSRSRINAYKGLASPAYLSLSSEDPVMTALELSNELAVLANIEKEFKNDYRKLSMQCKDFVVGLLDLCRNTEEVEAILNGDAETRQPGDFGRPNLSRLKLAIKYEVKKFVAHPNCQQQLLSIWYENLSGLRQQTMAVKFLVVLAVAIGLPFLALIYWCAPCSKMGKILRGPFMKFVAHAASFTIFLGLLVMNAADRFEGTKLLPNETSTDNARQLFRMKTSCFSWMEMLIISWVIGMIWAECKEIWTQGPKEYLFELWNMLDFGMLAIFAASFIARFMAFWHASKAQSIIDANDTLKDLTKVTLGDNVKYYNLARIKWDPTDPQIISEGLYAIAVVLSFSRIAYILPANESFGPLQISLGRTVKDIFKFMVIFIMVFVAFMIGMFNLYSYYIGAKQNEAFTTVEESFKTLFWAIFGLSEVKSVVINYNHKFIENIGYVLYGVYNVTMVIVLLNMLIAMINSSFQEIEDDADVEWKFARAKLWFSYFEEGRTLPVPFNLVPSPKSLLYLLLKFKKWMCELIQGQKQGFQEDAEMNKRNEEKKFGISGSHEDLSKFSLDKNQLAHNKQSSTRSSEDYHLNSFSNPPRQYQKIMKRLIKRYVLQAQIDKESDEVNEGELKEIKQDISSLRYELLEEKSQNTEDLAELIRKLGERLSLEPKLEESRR

Turning to `O=C(NNC(=S)NC(=O)c1ccccc1Cl)c1cccc([N+](=O)[O-])c1`, the activation in experiment [1] is 120% (active); in experiment [10], 29% (active); in experiment [12], 77.4% (active); in [15], 23% (active). Moreover, the outcome in experiment [2], in experiment [3], in experiment [4], in experiment [5], in experiment [6] and in experiment [7] was inactive. The result in [8], in [9], in experiment [11], in experiment [13], in [14] and in experiment [16] was inactive.
`CC1(C)CC(=O)c2cc(C(=O)NCc3ccco3)c(=O)n(-c3ccc(Cl)cc3)c2C1`: the result in [1], in experiment [2], in [3], in experiment [4], in experiment [5] and in [6] was inactive. Besides, the outcome in experiment [7], in [8], in experiment [9], in experiment [11], in experiment [12] and in [13] was inactive. Moreover, the result in [14], in experiment [15] and in experiment [16] was inactive. Further, the activation in experiment [10] is 66.5% (active).
In the case of `Cc1ccc(-n2cc(CNCCc3ncc(C)[nH]3)c(-c3ccc(F)cc3)n2)cc1`, the activation in experiment [1] was 177% (active); in experiment [12] it was 14.9% (active). In addition, the outcome in experiment [2], in experiment [3], in experiment [4], in [5], in experiment [6] and in experiment [7] was inactive. Also, the result in [8], in experiment [9], in experiment [10], in [11], in experiment [13] and in experiment [14] was inactive. For the same compound, the result in experiment [15] and in experiment [16] was inactive.
Turning to `CC1CC(C)CN(CCCNC(=O)COc2cc(=O)n(C)c3ccccc23)C1` (stereo not given), the activation is 88% (active) in [1], 80% (active) in [2] and 23.2% (active) in [12]. In addition, the outcome in [3], in experiment [4], in experiment [5], in experiment [6], in experiment [7] and in experiment [8] was inactive. The compound was called inactive in experiment [9], in experiment [10], in experiment [11], in [13], in experiment [15] and in [16]. For the same compound, in experiment [14], the potentiation is 26.9% (active).
As to `c1ccc2c(c1)CCN(c1ncnc3c1[nH]c1ccccc13)C2`, the result in [1], in experiment [2], in experiment [3], in experiment [4], in [5] and in experiment [6] was inactive. In addition, the result in experiment [7], in [8], in experiment [9], in experiment [10], in experiment [11] and in [12] was inactive. The outcome in experiment [13], in experiment [14], in [15] and in [16] was inactive.
In the case of `CCc1cccc(CC)c1NC(=S)NCC(c1cccnc1)N(C)C` (stereo not given), the results for the activation in experiment [1], in [2] and in experiment [10] were 79% (active), 67% (active) and 46% (active), respectively. Further, the result in experiment [3], in experiment [4], in [5], in [6], in [7] and in experiment [8] was inactive. Besides, the call in experiment [9], in experiment [11], in experiment [12], in experiment [13], in [14] and in [15] was inactive. Besides, the result in experiment [16] was inactive.
Take `FC(F)(F)c1cnc(N2CCCN(C(=S)Nc3ccccc3)CC2)c(Cl)c1`: the figures for the activation in experiment [1], in experiment [2] and in experiment [12] were 208% (active), 62% (active) and 84.8% (active), respectively. The outcome in experiment [3], in experiment [4], in experiment [5], in [6], in experiment [7] and in [8] was inactive. The compound was classed as inactive in experiment [9], in experiment [10], in experiment [11], in experiment [13], in experiment [14] and in experiment [15]. Moreover, in experiment [16], the result was inactive.
Regarding `COC(=O)c1ccc(N2CCN(C)CC2)c(NC(=O)COc2ccccc2)c1`, the results for the activation in experiment [1] and in experiment [12] were 86% (active) and 12.3% (active), respectively. In addition, the outcome in experiment [2], in experiment [3], in experiment [4], in [5], in experiment [6] and in experiment [7] was inactive. Moreover, the result in [8], in [9], in experiment [10], in [11], in [13] and in experiment [14] was inactive. In addition, the outcome in experiment [15] and in [16] was inactive.
As to `CCN(CC)CCSc1nc2ccc(OC)cc2[nH]1`, the activation in [1] was 90% (active); in [2], 60% (active); in experiment [12], 31.6% (active). Moreover, the result in experiment [3], in [4], in experiment [5], in experiment [6], in experiment [7] and in [8] was inactive. For the same compound, the compound was classed as inactive in experiment [9], in experiment [10], in experiment [11], in experiment [13], in [14] and in experiment [15]. Moreover, the result in experiment [16] was inactive.
With `CC1CCCCN1S(=O)(=O)c1ccc(C(=O)N(CCCN(C)C)c2nc3ccc(Br)cc3s2)cc1` (stereo not given), the result in experiment [1], in [2], in [3], in experiment [4], in experiment [5] and in [6] was inactive. Moreover, the outcome in [7], in [8], in [9], in [10], in [11] and in [13] was inactive. Further, the outcome in [14] and in experiment [16] was inactive. Also, the activation in experiment [12] was 21% (active); in experiment [15] it was 14.9% (active).
In the case of `CC(c1cccnc1)N(CCN(C)C)C(=O)Nc1ccc(Cl)c(Cl)c1` (stereo not given), the outcome in experiment [1], in [2], in experiment [3], in [4], in experiment [5] and in experiment [6] was inactive. The result in experiment [7], in experiment [8], in [9], in experiment [11], in [12] and in experiment [13] was inactive. For the same compound, the result in [14], in experiment [15] and in experiment [16] was inactive. For the same compound, the activation in [10] was 34% (active).
For the compound `CCOC(=O)C1(CCc2ccccc2)CCN(Cc2ccc(OC)cc2)CC1`, the results for the activation in experiment [1] and in [10] were 101% (active) and 77.5% (active), respectively. Besides, the result in experiment [2], in experiment [3], in [4], in experiment [5], in experiment [6] and in experiment [7] was inactive. For the same compound, the outcome in experiment [8], in experiment [9], in experiment [11], in experiment [12], in experiment [13] and in [14] was inactive. Moreover, the result in experiment [15] and in experiment [16] was inactive.
Consider `CN(C)c1ccc(NC(=S)N2CCN(c3ncc(C(F)(F)F)cc3Cl)CC2)cc1`, for which the values for the activation in experiment [1], in [10] and in experiment [12] were 112% (active), 27.5% (active) and 54.3% (active), respectively. Besides, the result in [2], in [3], in experiment [4], in experiment [5], in [6] and in experiment [7] was inactive. In addition, the result in experiment [8], in [9], in experiment [11], in experiment [13], in experiment [14] and in experiment [15] was inactive. For the same compound, the result in experiment [16] was inactive.
Regarding `O=C(NCc1cccnc1)C1CCCN(Cc2cnn(-c3ccccc3)c2-n2cccc2)C1` (stereo not given), the figures for the activation in experiment [1], in experiment [10] and in [12] were 83% (active), 46% (active) and 16.2% (active), respectively. Besides, the result in [2], in experiment [3], in experiment [4], in experiment [5], in experiment [6] and in experiment [7] was inactive. Further, the result in experiment [8], in experiment [9], in experiment [11], in experiment [13], in experiment [14] and in experiment [15] was inactive. The result in [16] was inactive.
As for `CN(C)C(CNC(=S)Nc1cccc(Cl)c1)c1ccccc1` (stereo not given), the values for the activation in experiment [1] and in experiment [2] were 255% (active) and 127% (active), respectively. In addition, the result in [3], in experiment [4], in [5], in experiment [6], in experiment [7] and in [8] was inactive. Further, the result in [9], in experiment [10], in experiment [11], in experiment [12], in experiment [13] and in experiment [14] was inactive. Further, the result in [15] and in experiment [16] was inactive.

For the origin of these results see PubChem BioAssay.
